These results are taken from ChEMBL document CHEMBL4296182, “CO-ADD screening of NIH NCI Diversity Set V”.

In one assay the test system is Staphylococcus aureus. Description: Antibacterial activity against Staphylococcus aureus MRSA ATCC 43300 (CO-ADD:GP_020); MIC in CAMBH media using NBS plates, by Resazurin F(560/590). The class given is functional. As to conditions: Concentration 20 uM, ASSAY_TEST Inhibition of Bacterial Growth, detection method Resazurin, Fluorescence (ex560/em590), MEDIA CAMHB, plate type 384well, CORNING #3640, time 18 hr. (The colour change of resazurin is a common sign of viable cells or microbes.)

In the next assay the test system is Acinetobacter baumannii. Kind of assay: Antibacterial activity against Acinetobacter baumannii ATCC 19606 (CO-ADD:GN_034); MIC in CAMBH media using NBS plates, by Resazurin F(560/590). The format is functional. As to conditions: Concentration 20 uM, ASSAY_TEST Inhibition of Bacterial Growth, detection method Resazurin, Fluorescence (ex560/em590), MEDIA CAMHB, plate type 384well, CORNING #3640, time 18 hr.

The next assay concerns Escherichia coli. Kind of assay: Antibacterial activity against Escherichia coli ATCC 25922 (CO-ADD:GN_001); MIC in CAMBH media using NBS plates, by Resazurin F(560/590). The class given is functional. As to conditions: Concentration 20 uM, ASSAY_TEST Inhibition of Bacterial Growth, detection method Resazurin, Fluorescence (ex560/em590), MEDIA CAMHB, plate type 384well, CORNING #3640, time 18 hr.

The subject of another assay is Klebsiella pneumoniae. As to conditions: Concentration 20 uM; ASSAY_TEST Inhibition of Bacterial Growth; detection method Absorption (OD600); MEDIA CAMHB; plate type 384well; NBS; CORNING #3640; time 18 hr.
For a further assay, the system named is Candida albicans. As to conditions: 20 µM.
Another assay deals with Cryptococcus neoformans. The conditions noted are these: Concentration 20 uM; ASSAY_TEST Inhibition of Fungal Growth; detection method Resazurin; Absorption (OD600-OD570); plate type 384well; NBS; CORNING #3640.

For part of these data: Measured potencies and affinities stand elsewhere.

For orientation: Inhibition means the drop in the measured response relative to a control, in per cent. In the case of `COc1cc2c(cc1OC)[N+]([O-])=C(c1ccccc1)C2=O`, the Inhibition was 11.49% in the assay with Staphylococcus aureus; -5.23% in the assay on Acinetobacter baumannii; 9.41% in the assay with Escherichia coli; -2.97% with Klebsiella pneumoniae; 13.8% with Candida albicans; -4.84% with Cryptococcus neoformans.
Turning to `c1ccc(-c2nnc(-c3ccccn3)[nH]2)nc1`, the Inhibition with Staphylococcus aureus was 12.66%; with Acinetobacter baumannii it was 11.56%; in the assay with Escherichia coli it was -1.7%; in the assay with Klebsiella pneumoniae, 7.68%; in the assay on Candida albicans, 4.71%; in the assay with Cryptococcus neoformans, -5.04%.
With `O=C1C2C3C=CC(O3)C2C(=O)N1Nc1ccccc1` (stereo not given), the Inhibition in the assay on Staphylococcus aureus was -4%; in the assay on Acinetobacter baumannii it was 10.94%; in the assay on Escherichia coli, -0.67%; in the assay with Klebsiella pneumoniae, 8.39%; in the assay on Candida albicans it was 1.05%; in the assay with Cryptococcus neoformans, -2.5%.
For `O=C(O)CSc1ccc(NC(=O)Nc2ccccc2F)cc1`, the Inhibition is 18.21% in the assay with Staphylococcus aureus; 6.88% with Acinetobacter baumannii; 2.53% in the assay with Escherichia coli; 17.8% in the assay with Klebsiella pneumoniae; -1.57% in the assay with Candida albicans; -6.03% in the assay on Cryptococcus neoformans.
For `CC1OC1c1ccc(-c2ccc(C3OC3C)cc2)cc1` (stereo not given), the Inhibition in the assay with Staphylococcus aureus was 3.27%; in the assay on Acinetobacter baumannii it was -0.69%; in the assay on Escherichia coli it was 9.33%; in the assay on Klebsiella pneumoniae, 23.63%; in the assay with Candida albicans it was 7.55%; in the assay on Cryptococcus neoformans, -6.65%.
In the case of `C1COCCN1.O=C(O)C(C=C(Cl)Cl)N1CCOCC1` (stereo not given), the Inhibition with Staphylococcus aureus was 15.53%; with Acinetobacter baumannii, -4.57%; in the assay with Escherichia coli, -1.54%; in the assay on Klebsiella pneumoniae, 22.22%; in the assay with Candida albicans, 3.18%; with Cryptococcus neoformans it was -2.22%.
Consider `O=C(c1ccccc1)c1ccc(-c2ccc(O)cc2)cc1`, for which the Inhibition in the assay on Staphylococcus aureus is -4.49%; in the assay with Acinetobacter baumannii it was -14.62%; with Escherichia coli, 8.24%; in the assay with Klebsiella pneumoniae, 15.69%; with Candida albicans it was 6.54%; in the assay with Cryptococcus neoformans, -10.56%.
As to `COc1ccc(CC(=O)c2ccc(O)cc2O)cc1` [ONONETIN], the Inhibition in the assay with Staphylococcus aureus is 1.4%; with Acinetobacter baumannii it was 4.43%; in the assay with Escherichia coli, 2.27%; in the assay with Klebsiella pneumoniae it was 20.95%; in the assay on Candida albicans, 17.6%; in the assay on Cryptococcus neoformans, -13.72%.
`NC(=O)SCC(=O)Nc1ccccc1C(=O)O`: the Inhibition in the assay with Staphylococcus aureus is 2.18%; in the assay with Acinetobacter baumannii, 6.48%; in the assay with Escherichia coli it was -0.39%; with Klebsiella pneumoniae it was 23.65%; with Candida albicans it was 9.98%; in the assay with Cryptococcus neoformans, -3.81%.
For the compound `CCOC(=O)Nc1cc2c(c(N)n1)N=C(c1ccccc1)CN2`, the Inhibition in the assay on Staphylococcus aureus was 13.64%; in the assay on Acinetobacter baumannii, 2.33%; in the assay on Escherichia coli it was 8.87%; in the assay on Klebsiella pneumoniae, 5.47%; in the assay with Candida albicans it was 5.55%; with Cryptococcus neoformans, -8.89%.
`Brc1ccc(-c2csc(Nc3nc(-c4ccc(Br)cc4)cs3)n2)cc1`: the Inhibition in the assay on Staphylococcus aureus was 27.27%; in the assay on Acinetobacter baumannii, -8.44%; in the assay on Escherichia coli, 9.62%; with Klebsiella pneumoniae, 1.43%; in the assay with Candida albicans, 3.84%; with Cryptococcus neoformans it was 3.42%.
For `O=C(O)C1CCC(=O)N1C(=O)OCc1ccccc1` (stereo not given), the Inhibition is 2.22% with Staphylococcus aureus; -12.76% in the assay with Acinetobacter baumannii; 8.61% in the assay on Escherichia coli; 12.18% with Klebsiella pneumoniae; -1.6% in the assay with Candida albicans; -3.17% in the assay with Cryptococcus neoformans.
`CC(C)COC(=O)NC1c2ccccc2Oc2ccccc21`: the Inhibition was 8.22% with Staphylococcus aureus; -2.15% in the assay on Acinetobacter baumannii; 3.09% in the assay on Escherichia coli; 8.74% with Klebsiella pneumoniae; 5.64% with Candida albicans; -2.37% with Cryptococcus neoformans.
For `Oc1nccc(SCc2ccc(Cl)cc2Cl)n1`, the Inhibition in the assay with Staphylococcus aureus is 9.05%; with Acinetobacter baumannii it was 6.51%; with Escherichia coli, 5.78%; in the assay on Klebsiella pneumoniae, 11.54%; in the assay with Candida albicans it was 6.12%; in the assay on Cryptococcus neoformans, -13.08%.
In the case of `CCOc1ccc(NC(=O)N(O)C2(C#N)CCCCC2)cc1`, the Inhibition with Staphylococcus aureus was 13.16%; in the assay on Acinetobacter baumannii, 8.44%; in the assay with Escherichia coli, 2.02%; in the assay on Klebsiella pneumoniae it was 18.05%; with Candida albicans, 5.54%; in the assay on Cryptococcus neoformans, -2.32%.
On to `C=C(C)c1nc(Oc2ccccc2)nc(Oc2ccccc2)n1`, for which the Inhibition in the assay on Staphylococcus aureus is 19.07%; in the assay on Acinetobacter baumannii, 6.26%; in the assay with Escherichia coli, 6.34%; with Klebsiella pneumoniae, 11.06%; in the assay with Candida albicans, 0.6%; with Cryptococcus neoformans it was -9.97%.
On to `CC(C)(C)N1CC(OC(N)=O)C1`, for which the Inhibition with Staphylococcus aureus is 21.14%; in the assay with Acinetobacter baumannii, -14.09%; in the assay with Escherichia coli, 8.01%; in the assay with Klebsiella pneumoniae, 8.74%; with Candida albicans, 1.7%; in the assay with Cryptococcus neoformans, -9.34%.
Consider `Nc1cc(N)nc(CS)n1`, for which the Inhibition with Staphylococcus aureus was 9.52%; in the assay with Acinetobacter baumannii, -5.46%; in the assay with Escherichia coli, 6.53%; with Klebsiella pneumoniae it was 20.9%; in the assay with Candida albicans, -2.73%; in the assay on Cryptococcus neoformans, -6.05%.
Turning to `CN1C(=O)CC2(C)C1=CCc1scnc12` (stereo not given), the Inhibition was 8.85% in the assay with Staphylococcus aureus; 8.37% in the assay with Acinetobacter baumannii; 0.52% with Escherichia coli; 4.25% in the assay with Klebsiella pneumoniae; 2.6% with Candida albicans; -1.43% in the assay on Cryptococcus neoformans.
For the compound `COC(=O)Cc1[nH]c(Cl)nc1C(N)=O`, the Inhibition was -16.49% in the assay on Staphylococcus aureus; -11.06% with Acinetobacter baumannii; -2.69% in the assay on Escherichia coli; 2.53% with Klebsiella pneumoniae; 1.21% in the assay with Candida albicans; 7.24% with Cryptococcus neoformans.
